HEK293 tox = Cytotoxic Profiling in HEK 293 Cell Line of Diverse Libraries Using Quantitative High-Throughput Screening | AID 1345083, 2018 | Potency, µM (series often up to 115 µM), without a hit: at the top dose activity change, negative = cytotoxicity, most hits filed as inhibitors | HEK 293 viability, ATP luminescence (CellTiter-Glo), 48-72 h | actives 6.6% (n = 94,000); note: nearly all actives have a fitted effect of over 60% in size
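ATP-coupled CellTiter-Glo luminescence served as viability read-out, recorded 10 min after reagent addition at room temperature. HEK 293 cells, 250 cells/well, had been incubated with pintool-transferred compound for 48 or 72 hr at 37 degree Celsius.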
NPR1 antag = Natriuretic polypeptide receptor (hNpr1) antagonism - Primary qHTS. Atrial natriuretic peptide receptor 1 (Homo sapiens), P16066. HEK293 hNpr1 GloSensor cGMP, ANP-stimulated luminescence. Potency, µM (top dose mostly 46.3 µM), without a hit: at the top dose activity change, negative = inhibition, hits mostly inhibitors. actives 1.6% (n = 76,000). AID 1347048, 2019; calls by dose curve; note: nearly all actives have a fitted effect of over 60% in size
Target sequence (P16066 whole entry, looked up): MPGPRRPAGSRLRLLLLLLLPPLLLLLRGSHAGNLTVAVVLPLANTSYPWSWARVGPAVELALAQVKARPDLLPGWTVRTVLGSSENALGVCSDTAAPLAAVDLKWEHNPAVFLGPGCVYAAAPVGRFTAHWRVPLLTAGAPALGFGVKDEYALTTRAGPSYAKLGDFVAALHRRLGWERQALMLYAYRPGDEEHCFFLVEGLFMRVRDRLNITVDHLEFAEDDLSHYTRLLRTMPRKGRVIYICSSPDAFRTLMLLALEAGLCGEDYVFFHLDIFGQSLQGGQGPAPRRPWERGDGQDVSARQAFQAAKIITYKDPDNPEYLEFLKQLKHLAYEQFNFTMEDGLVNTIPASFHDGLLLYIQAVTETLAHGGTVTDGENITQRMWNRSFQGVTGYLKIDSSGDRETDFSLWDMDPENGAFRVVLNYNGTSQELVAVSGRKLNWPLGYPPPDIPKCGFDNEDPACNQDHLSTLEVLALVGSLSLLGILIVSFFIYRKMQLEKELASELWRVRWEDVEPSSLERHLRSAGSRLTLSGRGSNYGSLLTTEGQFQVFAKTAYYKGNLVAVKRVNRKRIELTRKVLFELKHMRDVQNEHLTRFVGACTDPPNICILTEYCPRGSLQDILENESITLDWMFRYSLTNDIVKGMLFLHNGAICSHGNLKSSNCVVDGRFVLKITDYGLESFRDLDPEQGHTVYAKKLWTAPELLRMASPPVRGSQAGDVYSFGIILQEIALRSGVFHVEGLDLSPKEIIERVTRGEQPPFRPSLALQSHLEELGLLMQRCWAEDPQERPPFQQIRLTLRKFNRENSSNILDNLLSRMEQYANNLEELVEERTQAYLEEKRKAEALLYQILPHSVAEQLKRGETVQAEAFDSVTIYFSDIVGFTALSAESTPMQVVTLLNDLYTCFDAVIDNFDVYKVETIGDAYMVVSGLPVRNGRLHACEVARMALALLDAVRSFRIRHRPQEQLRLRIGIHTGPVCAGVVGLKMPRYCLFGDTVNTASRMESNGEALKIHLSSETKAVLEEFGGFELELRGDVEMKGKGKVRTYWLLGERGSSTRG
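HEK293 cells stably expressing human Npr1 and cGMP GloSensor pGS-40F, loaded 2 h with 2% GloSensor reagent, given compound 30 min at room temperature. Luminescence read before and 20 min after 0.1 nM hNppA.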
3T3 cytotox = Cytotoxic Profiling in NIH 3T3 Cell Line of Diverse Libraries Using Quantitative High-Throughput Screening | NIH 3T3 viability, CellTiter-Glo ATP luminescence, 48-72 h | Potency, µM (highest dose often 96.7 µM), without a hit: at the top dose activity change, negative = cytotoxicity, hits mostly inhibitors | actives 4.3% (n = 94,000); note: nearly all actives have a fitted effect of over 55% in size
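Cytotoxicity was measured by CellTiter-Glo ATP luminescence after 48 or 72 h compound exposure at 37 °C. Mouse NIH 3T3 fibroblasts were seeded at 400 cells/well and dosed by 23 nL pin transfer.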
Luciferase inh = Firefly luciferase inhibition profiling of diverse chemical library using quantitative high-throughput screening; Luciferin 4-monooxygenase (Photinus pyralis), P08659; purified P. pyralis luciferase, luminescence, biochemical; Potency, µM (highest dose often 115 µM), most hits filed as inhibitors; actives 2.5% (n = 76,000); note: nearly all actives have a fitted effect of over 65% in size
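Luminescence read by CCD imager after adding enzyme (10nM final) to wells holding compound, titrated in qHTS. Substrates 10uM each D-luciferin and ATP; buffer 50mM Tris acetate pH 7.5, 10mM Mg acetate, Tween-20, BSA.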
Starred values were filed as active, the others as inactive; [ ] = remark or other dose. Most compounds without a hit are left out; they make up all but 11% or so of the library. Unless noted, calls come from the whole dose curve; as a rule, active = well fitted curve in the direction sought with a large enough effect; inconclusive = small, poorly fitted or top-dose-only effect, or another doubt; inactive = no such curve, though single readings can be large; an effect the other way counts as inactive or inconclusive. % is set by controls: 0 for no effect and ±100 for the full control effect; potency is the fitted concentration of half-maximal effect.

How did c1ccc2sc(N3CCN(Cc4cc5n(n4)CCCNC5)CC3)nc2c1 do in these assays?
HEK293 tox: -14%; NPR1 antag: 0%; 3T3 cytotox: -20%; Luciferase inh: inactive

How did CC(=O)N1CC2(CCCN(Cc3ccc(Cl)cc3)C2)Cc2ccccc21 (stereo not drawn) do in these assays?
HEK293 tox: inconclusive; 3T3 cytotox: -19%

Results for Cc1ccc(-c2cc3c(=O)n(CCNC(=O)c4ccoc4)ccn3n2)c(C)c1 ?
HEK293 tox: inconclusive; NPR1 antag: -5%; 3T3 cytotox: inconclusive; Luciferase inh: inconclusive

Results for O=C(NCc1ccccc1F)c1ccc2c(c1)CN(Cc1ccccc1F)CCO2 ?
HEK293 tox: 45µM*; 3T3 cytotox: inconclusive

How did O=C(NC1CCN(c2cc(-c3ccc(Cl)cc3)[nH]n2)C1)c1ccc(F)cc1F (stereo not drawn) do in these assays?
HEK293 tox: 50µM*; NPR1 antag: inconclusive; 3T3 cytotox: inconclusive; Luciferase inh: inactive

Results for CNC(=O)CCn1ncc2cc(OCc3ccccc3-c3ccc(OC)cc3)ccc21 ?
HEK293 tox: 100µM*; NPR1 antag: -1%[70.6 µM]; 3T3 cytotox: 89µM*; Luciferase inh: inactive

Results for CCOC(=O)[C@H]1C[C@]2(CCCCN(C)C2=O)N(C(=O)C2CC2)[C@H]1c1ccccc1 ?
HEK293 tox: -2%; 3T3 cytotox: inconclusive

Results for CC(C)C[C@@H]1N[C@H](C(=O)NCC2CC2)Cc2cn(Cc3nccn3C)c3cccc1c23 ?
HEK293 tox: 35µM*; NPR1 antag: -3%[70.6 µM]; 3T3 cytotox: 63µM*; Luciferase inh: inactive

Results for O=C(c1ccc2c(c1)OCO2)N1CCCC(n2cc(-c3nc(C4CC4)no3)nn2)C1 (stereo not drawn) ?
HEK293 tox: inconclusive; NPR1 antag: -4%; 3T3 cytotox: inconclusive; Luciferase inh: inactive

How did COc1ccccc1-c1[nH]nc2ncc(C(=O)Nc3cc(C)nn3C)nc12 do in these assays?
HEK293 tox: -36%[172 µM]; NPR1 antag: -1%[70.6 µM]; 3T3 cytotox: inconclusive; Luciferase inh: inactive

What do the screens show for `CC(C)C(=O)N[C@H]1C[C@@H](Cc2cc(COc3ccccc3)on2)C1(C)C`?
HEK293 tox: 40µM*; NPR1 antag: inconclusive; 3T3 cytotox: 63µM*; Luciferase inh: inconclusive

What do the screens show for `O=C1CC(c2noc(Cc3ccc(Cl)cc3)n2)CN1C1CCCCC1` (stereo not drawn)?
HEK293 tox: 71µM*; NPR1 antag: -17%; 3T3 cytotox: inconclusive; Luciferase inh: inactive

What do the screens show for `CN1CCC(NC[C@H]2O[C@H](Cc3cc(-c4ccc(F)cc4)on3)CC[C@@H]2O)CC1`?
HEK293 tox: inconclusive; NPR1 antag: inconclusive; 3T3 cytotox: 89µM*; Luciferase inh: inactive

Results for O=C(NC1CCCN(c2cc(-c3ccccc3)[nH]n2)C1)c1ccc(Cl)cc1 (stereo not drawn) ?
HEK293 tox: inconclusive; NPR1 antag: -11%; 3T3 cytotox: inconclusive; Luciferase inh: inactive

What do the screens show for `COC(=O)C1=C(C)N=C2SC=C(CC(=O)N3CCCC3)N2C1c1cccc(OC)c1` (stereo not drawn)?
HEK293 tox: inconclusive; NPR1 antag: inconclusive; 3T3 cytotox: inconclusive; Luciferase inh: inactive

Results for NC(=O)Cc1c[nH]c2ncc(-c3cccc(N4CCOCC4)c3)cc12 ?
HEK293 tox: -8%[172 µM]; NPR1 antag: 2%[70.6 µM]; 3T3 cytotox: 100µM*; Luciferase inh: inactive

What do the screens show for `COc1ccc(-c2[nH]nc3ncc(C(=O)N4CC(O)C4)nc23)c(C)c1`?
HEK293 tox: inconclusive; NPR1 antag: -3%[70.6 µM]; 3T3 cytotox: 7.9µM*; Luciferase inh: inactive

How did Cn1c(C(=O)NCCc2cnc[nH]2)nc2nc(-c3ccccc3)c(Cl)cc21 do in these assays?
HEK293 tox: inconclusive; NPR1 antag: -13%[70.6 µM]; 3T3 cytotox: 28µM*; Luciferase inh: inconclusive

Results for O=C(NCCn1ccn2nc(-c3ccc(F)cc3)cc2c1=O)c1cccc2[nH]ccc12 ?
HEK293 tox: inactive; NPR1 antag: -13%; 3T3 cytotox: inactive; Luciferase inh: inactive

Results for COc1ccc(-c2cccc(C(=O)NCC(C)C)c2)nn1 ?
HEK293 tox: -23%[172 µM]; 3T3 cytotox: inconclusive

How did COc1cc(OC)cc(C(=O)N2CCC3(C2)NC(=O)N(Cc2ccc(Cl)cc2)C3=O)c1 (stereo not drawn) do in these assays?
HEK293 tox: inconclusive; NPR1 antag: 5%; 3T3 cytotox: inconclusive; Luciferase inh: inactive

What do the screens show for `CCN(CC)Cc1nc(C2(O)CCN(C(=O)CCc3ccccc3)CC2)cs1`?
HEK293 tox: -16%[172 µM]; NPR1 antag: 1%[70.6 µM]; 3T3 cytotox: -18%[174 µM]; Luciferase inh: inactive

What do the screens show for `COc1ccccc1-c1cccc(CN2CCC(NC(=O)Cc3cccc(Cl)c3)CC2)c1`?
HEK293 tox: inconclusive; 3T3 cytotox: 25µM*

Results for S=C(NC1CCCCC1)N[C@H]1CO[C@H]2[C@@H]1OC[C@@H]2n1nnnc1Oc1cccc(N2CCOCC2)c1 ?
HEK293 tox: inconclusive; NPR1 antag: inconclusive; 3T3 cytotox: inconclusive; Luciferase inh: inactive

Results for CN(Cc1ccc(-c2ccccc2)cc1)C(=O)C1CC1 ?
HEK293 tox: inconclusive; NPR1 antag: inconclusive; 3T3 cytotox: inconclusive; Luciferase inh: 50µM*

Results for CCNC(=O)CCc1c(CC)nn(-c2ccccc2)c1Oc1ccccc1F ?
HEK293 tox: inconclusive; NPR1 antag: -1%; 3T3 cytotox: inconclusive; Luciferase inh: inactive

Results for CCOc1ccccc1C1NC(=O)N(CC(=O)Nc2cccc(Cl)c2)C2=C1C(=O)OC2 (stereo not drawn) ?
HEK293 tox: 35µM*; NPR1 antag: -22%; 3T3 cytotox: inconclusive; Luciferase inh: inactive

Results for COc1cccc(N2C(=O)NC(=NC3CCCCC3)C23CCCN(CC2CCCCC2)C3)c1 (stereo not drawn) ?
HEK293 tox: 32µM*; 3T3 cytotox: 28µM*

How did C[C@@]12C(=O)N(CC3CC3)c3ccccc3[C@@H]1[C@@H](C(N)=O)CN2C(=O)Nc1ccc2c(c1)OCO2 do in these assays?
HEK293 tox: inconclusive; 3T3 cytotox: -11%[46.1 µM]

Results for COc1ccc(Nc2cnc3ccc(-c4ccccc4)nn23)cn1 ?
HEK293 tox: 45µM*; NPR1 antag: -3%[70.6 µM]; 3T3 cytotox: 40µM*; Luciferase inh: inconclusive

How did CC(=O)c1ccc(NC(=O)N2C[C@@H]3C[C@H](C2)c2ccc(NC(=O)Nc4cccc(F)c4)c(=O)n2C3)cc1 do in these assays?
HEK293 tox: -1%; NPR1 antag: 1%; 3T3 cytotox: -21%; Luciferase inh: 35µM*

Compound activity deposited in PubChem BioAssay by National Center for Advancing Translational Sciences (NCATS).
